Measured values taken from PubChem BioAssay (NCATS).
Records with an inconclusive call do not appear. Entries that show only a call come without a potency. Unmarked numbers belong to inactive results. Active and inactive are the calls of the source. Calls come from the whole dose curve; as a rule, active = well fitted curve in the direction sought with a large enough effect; inconclusive = small, poorly fitted or top-dose-only effect, or another doubt; inactive = no such curve, though single readings can be large; an effect the other way counts as inactive or inconclusive.

What was measured:
[1] = target: Rap guanine nucleotide exchange factor 3 (Homo sapiens) (UniProt O95398); assay: Confirmatory qHTS for antagonist of cAMP-regulated guanine nucleotide exchange factor 3 (EPAC1) (AID 1645880); conditions: EPAC1 Rap1B-BODIPY-GDP exchange, fluorescence; activity, negative = inhibition: at 115 µM (top of the series); note: nearly all actives have a fitted effect of over 55% in size; note: potency is the fitted concentration of half-maximal effect
Outline: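 Nucleotide exchange uses 100 nM EPAC1, 250 nM RAP1B-BODIPY-GDP and 50 uM GDP, with compounds in a concentration-titration series. After 5 min at room temperature, fluorescence (480 nm ex/540 nm em) is read every 5 min for 30 min. Data are normalized to control ATA and DMSO.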

[2] = target: Rap guanine nucleotide exchange factor 3 (Homo sapiens) (UniProt O95398); assay: Confirmatory qHTS for agonist of cAMP-regulated guanine nucleotide exchange factor 3 (EPAC1) (AID 1645881);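 note: EPAC1 catalysed release of BODIPY-GDP from Rap1B seen as fluorescence loss; nearly all actives have a fitted effect of over 75% in size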
[3] = target: Rap guanine nucleotide exchange factor 4 (Homo sapiens) (UniProt Q8WZA2); assay: Confirmatory qHTS for agonist of cAMP-regulated guanine nucleotide exchange factor 4 (EPAC2) (AID 1645884);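 note: nucleotide exchange releases bodipy-GDP from Rap1 and this lowers its fluorescence; nearly all actives have a fitted effect of over 65% in size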
[4] = target: Rap guanine nucleotide exchange factor 3 (Homo sapiens) (UniProt O95398); assay: Counterscreen qHTS for agonist of cAMP-regulated guanine nucleotide exchange factor 3 (EPAC1) (AID 1645889); note: nearly all actives have a fitted effect of over 40% in size; note: potency is the fitted concentration of half-maximal effect
Outline: (§1)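 Rap1B-BODIPY-GDP 250 nM + GDP 50 uM; cpds 7-pt, final 9.74 nM–152 uM (activator mode) or from 7.32 nM upwards (inhibitor mode); RT; FI 480/540 nm at 5 and 30 min, then ± cAMP, reread.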

[5] = target: Rap guanine nucleotide exchange factor 4 (Homo sapiens) (UniProt Q8WZA2); assay: Confirmatory qHTS for antagonist of cAMP-regulated guanine nucleotide exchange factor 4 (EPAC2) (AID 1645885); note: nearly all actives have a fitted effect of over 25% in size; note: potency is the fitted concentration of half-maximal effect
[6] = target: Rap guanine nucleotide exchange factor 3 (Homo sapiens) (UniProt O95398); assay: Counterscreen qHTS for antagonist of cAMP-regulated guanine nucleotide exchange factor 3 (EPAC1) (AID 1645888);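 note: fluorescence loss as bound BODIPY-GDP is released from Rap1B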
Outline: as §1

Rap guanine nucleotide exchange factor 4 (Homo sapiens), sequence (Q8WZA2 whole entry, looked up): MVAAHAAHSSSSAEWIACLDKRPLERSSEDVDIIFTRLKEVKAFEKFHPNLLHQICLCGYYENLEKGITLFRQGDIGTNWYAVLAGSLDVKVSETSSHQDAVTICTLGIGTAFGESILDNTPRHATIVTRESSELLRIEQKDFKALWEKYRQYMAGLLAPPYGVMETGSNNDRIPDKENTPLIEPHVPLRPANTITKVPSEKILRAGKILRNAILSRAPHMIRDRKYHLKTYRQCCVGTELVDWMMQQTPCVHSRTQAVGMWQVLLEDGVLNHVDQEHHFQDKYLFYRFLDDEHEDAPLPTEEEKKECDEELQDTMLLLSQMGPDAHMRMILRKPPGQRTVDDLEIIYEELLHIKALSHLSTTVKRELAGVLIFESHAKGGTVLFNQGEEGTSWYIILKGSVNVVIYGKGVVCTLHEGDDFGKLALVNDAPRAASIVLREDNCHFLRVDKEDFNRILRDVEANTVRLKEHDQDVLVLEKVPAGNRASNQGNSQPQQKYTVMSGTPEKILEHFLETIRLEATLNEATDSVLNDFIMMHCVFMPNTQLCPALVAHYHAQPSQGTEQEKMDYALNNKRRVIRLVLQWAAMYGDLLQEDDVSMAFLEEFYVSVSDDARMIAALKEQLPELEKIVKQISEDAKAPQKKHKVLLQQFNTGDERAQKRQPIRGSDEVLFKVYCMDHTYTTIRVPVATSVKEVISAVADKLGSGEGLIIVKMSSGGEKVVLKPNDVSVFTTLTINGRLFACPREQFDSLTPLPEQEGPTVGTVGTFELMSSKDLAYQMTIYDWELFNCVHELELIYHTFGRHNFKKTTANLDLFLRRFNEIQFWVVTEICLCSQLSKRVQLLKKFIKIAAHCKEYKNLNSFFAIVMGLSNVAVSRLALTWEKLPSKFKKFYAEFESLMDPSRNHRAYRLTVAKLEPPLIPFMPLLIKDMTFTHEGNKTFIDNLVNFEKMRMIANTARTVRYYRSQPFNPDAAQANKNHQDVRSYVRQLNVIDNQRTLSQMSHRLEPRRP
Rap guanine nucleotide exchange factor 3 (Homo sapiens), sequence (O95398 whole entry, looked up): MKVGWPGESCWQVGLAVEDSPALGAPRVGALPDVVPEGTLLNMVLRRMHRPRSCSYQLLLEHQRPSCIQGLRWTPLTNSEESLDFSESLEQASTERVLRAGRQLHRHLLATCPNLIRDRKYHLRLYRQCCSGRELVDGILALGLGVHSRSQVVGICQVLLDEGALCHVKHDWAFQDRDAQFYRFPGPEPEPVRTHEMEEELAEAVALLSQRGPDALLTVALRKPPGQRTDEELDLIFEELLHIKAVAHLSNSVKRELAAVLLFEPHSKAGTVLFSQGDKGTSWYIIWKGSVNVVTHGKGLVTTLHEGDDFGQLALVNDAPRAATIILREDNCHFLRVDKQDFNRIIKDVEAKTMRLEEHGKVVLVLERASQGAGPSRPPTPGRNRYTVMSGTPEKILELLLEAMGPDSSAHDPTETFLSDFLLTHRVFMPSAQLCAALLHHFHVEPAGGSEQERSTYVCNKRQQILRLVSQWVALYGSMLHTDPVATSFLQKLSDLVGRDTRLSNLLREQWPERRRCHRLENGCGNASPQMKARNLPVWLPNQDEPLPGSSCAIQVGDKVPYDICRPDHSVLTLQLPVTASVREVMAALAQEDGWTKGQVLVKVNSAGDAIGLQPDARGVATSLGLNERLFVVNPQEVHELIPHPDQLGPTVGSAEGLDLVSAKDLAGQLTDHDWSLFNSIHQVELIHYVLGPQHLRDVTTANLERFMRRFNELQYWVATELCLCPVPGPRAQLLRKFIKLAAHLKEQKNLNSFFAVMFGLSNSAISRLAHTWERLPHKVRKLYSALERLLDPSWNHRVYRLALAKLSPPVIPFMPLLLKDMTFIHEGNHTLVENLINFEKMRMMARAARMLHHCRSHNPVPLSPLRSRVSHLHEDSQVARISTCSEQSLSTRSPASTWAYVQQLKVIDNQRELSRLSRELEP

SMILES: CCOCCCn1c(=N)c(S(=O)(=O)c2ccccc2)cc2c(=O)n3cc(C)ccc3nc21
- Potency [1]: inactive
- Potency [2]: inactive
- Potency [3]: inactive
- Potency [4]: inactive

SMILES: Cc1cccc(Cn2c(C)nc3c(N)c(C)c(C)cc32)c1
- Potency [1]: inactive
- Potency [2]: inactive
- Potency [3]: inactive
- Potency [4]: inactive

SMILES: COc1ccc(CCNC(=O)CCCn2c(SCC(N)=O)nc3cc4c(cc3c2=O)OCO4)cc1OC
- Potency [1]: inactive
- Potency [2]: inactive
- outcome [5]: inactive [at 12.7 µM]
- Potency [6]: inactive

SMILES: CCOC(=O)C1(Cc2ccccc2)C(=O)Nc2ccccc21 (stereo not given)
- Potency [1]: inactive
- Potency [2]: inactive
- activation [3]: 2.58% [at 17.1 µM, percent relative to cAMP agonist control]
- activation [4]: 32.7% [at 30.8 µM]

SMILES: CN(C)c1ccc(/C=C/c2c3c(nc4ccccc24)CCCC3)cc1
- Potency [1]: inactive
- Potency [2]: inactive
- Potency [5]: inactive

SMILES: COC(=O)c1c(SC)nc2ccccc2c1OCc1ccccc1Cl
- Potency [1]: inactive
- Potency [2]: inactive
- Potency [5]: inactive
- Potency [6]: inactive
- Potency [4]: inactive

SMILES: O=C(c1ccccc1Br)N(Cc1ccco1)Cc1ccco1
- Potency [1]: inactive
- Potency [2]: inactive
- Potency [5]: inactive
- Potency [6]: inactive
- Potency [4]: inactive

SMILES: Cc1oc2cc(Br)c(O)c(Br)c2c1C(=O)c1ccccc1
- Potency [1]: inactive
- Potency [2]: inactive
- Potency [5]: inactive
- Potency [6]: inactive

SMILES: COc1ccc2c(Cl)c(C(=O)N/N=C3\CCCC(=O)C3)sc2c1
- Potency [1]: inactive
- Potency [2]: inactive
- Potency [5]: 30.1 µM (active)
- Potency [6]: inactive
- Potency [4]: 39.8 µM (active)

SMILES: COc1ccc(N=Nc2nc3ccc(Br)cc3n2C)cc1
- Potency [1]: inactive
- Potency [2]: inactive
- Potency [5]: inactive
- Potency [6]: inactive
- Potency [4]: 50.1 µM (active)

SMILES: O=C(Nc1ccccc1N1CCCCC1)C1=COCCO1
- Potency [1]: inactive
- Potency [2]: inactive
- Potency [5]: inactive
- Potency [6]: inactive

SMILES: CCOc1ccc(NC2c3ccccc3C(=O)N2Cc2ccco2)cc1 (stereo not given)
- Potency [1]: inactive
- Potency [2]: inactive
- Potency [5]: inactive
- Potency [6]: inactive
- Potency [4]: inactive

SMILES: O=C1CCC(C(=O)Nc2ccccc2N2CCCC2)=NN1
- Potency [1]: inactive
- Potency [2]: inactive
- Potency [5]: inactive
- Potency [6]: inactive

SMILES: CC(C)COc1ccc(C(=O)Nc2cc(-c3ccccc3)no2)cc1
- Potency [1]: inactive
- Potency [2]: inactive
- Potency [5]: inactive
- Potency [6]: inactive
- Potency [4]: inactive

SMILES: N#CC1=C2N=C(N)c3c(sc4c3CCCCC4)N2C2=C(C(=O)CCC2)C1c1ccccc1 (stereo not given)
- Potency [1]: inactive
- Potency [2]: inactive
- Potency [5]: inactive
- Potency [6]: inactive
- Potency [4]: inactive

SMILES: O=S(=O)(Nc1ccccc1N1CCCCC1)c1cccs1
- Potency [1]: inactive
- Potency [2]: inactive
- Potency [5]: 19 µM (active)
- Potency [6]: inactive

SMILES: CCOC(=O)c1cc2c(=O)n3ccccc3nc2n(C(C)C)c1=NC(=O)c1cc2ccccc2o1
- Potency [1]: 75.7 µM (active)
- Potency [2]: inactive
- Potency [5]: inactive
- Potency [6]: inactive
- Potency [4]: inactive

SMILES: COc1ccc(NC(=O)CN(C)C(=O)c2cn(-c3ccccc3)nc2-c2cccnc2)cc1
- Potency [1]: inactive
- Potency [2]: inactive
- Potency [5]: inactive
- Potency [6]: inactive

SMILES: C=CCN1C(=O)/C(=C/C=C2/N(CC)c3ccc(S(=O)(=O)N(C)C)cc3N2CC)SC1=S
- Potency [1]: inactive
- Potency [2]: inactive
- Potency [5]: inactive
- activity change, negative = inhibition [6]: -11.8% [at 30.8 µM]
- activation [4]: 14.5% [at 30.8 µM]

SMILES: COc1cc(/C=N/NC(=O)c2cc(O)cc(O)c2)ccc1OC(=O)c1ccccc1
- Potency [1]: 33.8 µM (active)
- Potency [2]: inactive
- Potency [5]: 3.38 µM (active)
- Potency [6]: inactive

SMILES: Cc1cccc(NC(=O)CC2C(=O)OCCN2Cc2ccccc2)c1 (stereo not given)
- Potency [1]: inactive
- Potency [2]: inactive
- Potency [5]: inactive
- Potency [6]: inactive
- Potency [4]: inactive

SMILES: CCCc1nn2c(=O)cc(COC(=O)c3ccc(NC(=O)COc4ccccc4F)cc3)nc2s1
- Potency [1]: inactive
- Potency [2]: inactive
- Potency [5]: inactive
- Potency [6]: inactive
- Potency [4]: inactive

SMILES: CCCCCCOC(=O)C(C#N)c1nc2ccccc2nc1N1CCCCC1 (stereo not given)
- Potency [1]: inactive
- Potency [2]: inactive
- Potency [5]: inactive
- Potency [6]: inactive

SMILES: O=C1CSC(c2ccc(Cl)cc2Cl)N1c1ccccn1 (stereo not given)
- Potency [1]: inactive
- Potency [2]: inactive
- Potency [5]: inactive
- Potency [6]: inactive

SMILES: COc1ccc(C(=O)c2oc3ccccc3c2NC(=O)c2cc(=O)c3ccc(C)cc3o2)cc1Cl
- Potency [1]: inactive
- Potency [2]: inactive
- outcome [5]: inactive [at 12.7 µM]
- Potency [6]: inactive

SMILES: Cc1nnc(N2CCC(C(=O)NC3CCCCC3)CC2)c2nn(-c3ccccc3)c(C)c12
- Potency [1]: inactive
- Potency [2]: inactive
- Potency [5]: inactive
- Potency [6]: inactive
- Potency [4]: inactive

SMILES: Cc1cc(C)c(S(=O)(=O)N(C)c2ccccc2)c(C)c1
- Potency [1]: inactive
- Potency [2]: inactive
- Potency [5]: 23.9 µM (active)
- Potency [6]: inactive
- Potency [4]: inactive

SMILES: O=C(C(=Cc1ccccc1)c1ccccc1)c1ccccc1
- Potency [1]: inactive
- Potency [2]: inactive
- Potency [5]: inactive
- Potency [6]: inactive
- Potency [4]: inactive

SMILES: O=C1COc2ccc(C(=O)COC(=O)c3ccc4ccccc4n3)cc2N1
- Potency [1]: 75.7 µM (active)
- Potency [2]: inactive
- Potency [5]: inactive
- Potency [6]: inactive
- Potency [4]: inactive

SMILES: CCC(=O)N1CCc2cc(CNC(=O)c3ccccc3C)ccc21
- Potency [1]: inactive
- Potency [2]: inactive
- Potency [5]: inactive
- Potency [6]: inactive
- Potency [4]: inactive
